# Screening results as filed in PubChem.
# TLR4-MyD88 BLA = inhibitors of human TLR4-MyD88 binding; O00206+Q99836; HeLa CL3-4 TLR4/MyD88 BLA complementation, FRET ratio; inhibition, % at 8.4 µM; 200,000 compounds, 0.18% hits; in the data active means inhibition above about 25%;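 further: 0% = vehicle and 100% = reference inhibitor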
# NOD2-RIPK2 inh = inhibitors of human NOD2-RIPK2 interaction | inhibition, % at 4.98 µM | CHO BLA complementation NOD2-RIPK2, CCF4 ratio | 360,000 compounds, 0.38% hits | O43353; in the data active means inhibition above about 21%;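 further: 0% = vehicle only and 100% = reference blocker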
# CRFBP-R2 block = CRF-BP/CRF-R2 complex antagonism. HEK293 CRF-R2/CRF-BP, CRF-induced calcium fluorescence. 350,000 compounds, 0.59% hits. inhibition, % at 11.8 µM;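 active means inhibition of the ligand-induced calcium signal above about 50% at the single tested concentration, limit read from the data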
# HTR2A ag = agonists of mouse serotonin 5-HT2A receptor (HTR2A). activation, % at 7.6 µM. 360,000 compounds, 0.66% hits. CHO-K1 mHTR2A beta-arrestin complementation, luminescence; percent of 30 µM serotonin response. AID 624169. P35363;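 active means activation above a run cutoff, the mean activation of all tested compounds plus 3 SD, cut at about 14% in these data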;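 further: 0% = plate median of compound wells and 100% = 30 µM serotonin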
# TLR9-MyD88 inh = TLR9-MyD88 interaction inhibition. AID 504734. 340,000 compounds, 0.21% hits. inhibition, % at 4.98 µM. Q9NR96+Q99836. CHO BLA complementation TLR9-MyD88, CCF4 FRET ratio;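 active means inhibition above the mean over all tested compounds plus 3 SD, cut at about 21% in these data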;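 further: 0% = DMSO only wells and 100% = clavulanate BLA inhibitor control wells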
# ABHD5 PLIN5 PPI = blocks binding of human ABHD5 to perilipin-5; Q00G26+Q8WTS1; Split G. princeps luciferase complementation, luminescence, 4 h; inhibition, % at 4 µM; 360,000 compounds, 0.78% hits;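 active means inhibition above the mean inhibition across every tested compound plus 3 SD, cut at about 22% in these data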;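 further: 0% = DMSO only wells and the 100% control is not disclosed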
# ABHD5 PLIN5 conf = confirmation of human ABHD5-PLIN5 interaction inhibitors; shares compounds with ABHD5 PLIN5 PPI; biochemical ABHD5-PLIN5 interaction, luminescence; inhibition, % at 4 µM; 2,200 compounds, 67% hits; AID 651612; in the data active means inhibition above about 23%;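 further: 0% = DMSO vehicle wells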
# HNF4 split-luc = counter-screen for ABHD5-PLIN5 inhibitors: HNF4 split-luciferase; shares compounds with ABHD5 PLIN5 PPI; HNF4 dimerization, luminescence, biochemical; inhibition, % at 4 µM; 2,200 compounds, 77% hits; AID 651674;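 active means mean inhibition across replicate wells exceeding the computed hit threshold, cut at about 13% in these data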;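 further: light from luciferase halves that rejoin when HNF4 fusion proteins dimerize; 0% = DMSO only wells and the 100% control is not given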
# Active calls of the source: *; . = no result shown. Hits are enriched below; roughly 2.4% of the tested compounds scored in any of these assays.
SMILES,TLR4-MyD88 BLA,NOD2-RIPK2 inh,CRFBP-R2 block,HTR2A ag,TLR9-MyD88 inh,ABHD5 PLIN5 PPI,ABHD5 PLIN5 conf,HNF4 split-luc
O=C(Nc1ccc(Cl)c(S(=O)(=O)N2CCOCC2)c1)c1ccc2c(c1)OCCO2,-1,-5,-5,-4,5,2,.,.
COc1cc(NCC2COc3c(ccc(OC)c3OC)C2=O)c([N+](=O)[O-])cc1OC (stereo not drawn),.,5,.,-2,.,4,.,.
COc1ccc2c(c1)/C(=C/c1cc(OC)c(OC)c(OC)c1)C(=O)N2,.,7,106*,8,-6,36*,49*,44*
O=C(NCc1csc(-c2cccs2)n1)c1cccc(Cl)c1,.,-11,-1,-5,-12,-5,.,.
COc1cc2sc(-c3ccc(S(C)(=O)=O)cc3)c(C(=O)NCc3ccc(C)o3)c2cc1OC,.,-4,-4,14,-5,33*,9,20*
Cn1c(=O)cc(OCCCC(=O)NCCCN2CCN(Cc3ccccc3)CC2)c2ccccc21,-9,2,-2,-5,-3,8,.,.
CCCCn1c(SCC(=O)Nc2cc(C)on2)nc2cc(S(N)(=O)=O)ccc21,.,2,-7,1,3,1,.,.
COCCNC(=O)C1(C)CCN(C(=O)c2nc(C)oc2C)C1 (stereo not drawn),.,0,.,4,.,-10,.,.
CC(=NO)c1ccc2c(c1)Cc1cc([N+](=O)[O-])ccc1-2,.,-4,43,-3,-2,-6,.,.
COc1ccc(OC)c2sc(NC(=O)C3=COCCO3)nc12,-9,-8,-1,1,9,38*,11,4
O=C(/C=C/c1ccccc1[N+](=O)[O-])c1ccc(F)cc1,13,-8,3,6,-1,34*,86*,83*
COc1cccc(N2CCN(Cc3cccnc3)CC2)c1,-13,-14,14,2,-4,2,.,.
Cc1cccc(C)c1-n1nnnc1C1(C)CCC(=O)N1C1CC1 (stereo not drawn),.,-4,.,12,.,4,.,.
Cc1ccc(C)c(C(=O)NCCN(C)C)c1,-5,0,-19,3,12,-3,.,.
Cc1ccc2c(CC(=O)N3CCN(S(=O)(=O)c4ccc5c(c4)OCCO5)CC3)coc2c1,-10,10,-10,5,1,27*,57*,.
Cc1ccc2cc(C#N)c(NCc3ccco3)nc2c1,2,1,-2,-1,-5,24*,46*,61*
CCOC(=O)Cn1c(=N)n(CCOc2ccc3ccccc3c2)c2ccccc21,3,15,-37,-1,3,25*,9,9
C=C1C(=O)OC2C=C(CO)C3OC3C3OC3(C)CC(OC(=O)/C(=C/C)COC(C)=O)C12 (stereo not drawn),.,4,8,6,-5,52*,73*,82*
C#CCOCCOCCOCCNc1nc(N2CCOCC2)nc(N2CCN(C(=O)CCCCCCCCCCNC(=O)[C@H]([C@@H](C)CC)n3cc(CCCCN=C(N)N)nn3)CC2)n1,.,5,11,-8,4,34*,3,0
CSc1ccc(/C=C/C(=O)c2ccc(NC(C)=O)cc2)cc1,9,1,9,-5,5,25*,52*,41*
C=C(C(=O)c1ccccc1)C(NC(C)(C)C)c1ccccc1 (stereo not drawn),.,4,-48,-8,-9,42*,65*,54*
O=C(OCC(=O)N1N=C(c2ccc(Cl)cc2)CC1c1ccco1)c1cncc(Br)c1 (stereo not drawn),.,-6,-17,0,-6,35*,76*,89*
CC(=O)C(=Cc1ccc(Cl)cc1)C(=O)c1ccccc1,.,7,.,-8,.,85*,102*,98*
O=C(Cc1ccccc1)Nc1cccc(N2C(=O)C=CC2=O)c1,10,11,-4,2,13,29*,47*,107*
C=CCN(CC=C)Cc1c(O)ccc2c1oc(=O)c1ccccc12,2,-2,-1,-9,-12,68*,14,17*
SMILES,TLR4-MyD88 BLA,NOD2-RIPK2 inh,CRFBP-R2 block,HTR2A ag,TLR9-MyD88 inh,ABHD5 PLIN5 PPI,ABHD5 PLIN5 conf,HNF4 split-luc
O=C1C(Cl)=C(N2CCOCC2)C(=O)N1c1ccccc1Cl,-11,1,13,7,6,30*,59*,85*
CCN(CC)C(=O)c1cccc(-c2csc(C(C)(O)c3cccc(F)c3)n2)c1 (stereo not drawn),.,8,.,1,.,-2,.,.
CCOC(=O)C(=Cc1c[nH]c2ccc(S(=O)(=O)N(C)C)cc12)C(=O)OCC,.,8,-4,5,5,52*,63*,58*
COC(=O)c1cccc(S(=O)(=O)N(Cc2ccco2)Cc2cc3cc(OC)ccc3[nH]c2=O)c1,-8,1,-6,0,1,42*,56*,66*
O=C(NCCN1CCN(c2cccc(Cl)c2)CC1)C1CCCN(S(=O)(=O)c2cnc[nH]2)C1 (stereo not drawn),-6,15,2,14,3,6,.,.
COc1ccc(C(NC(=O)C2CCN(C/C=C/c3ccc(OC(C)=O)c(OC)c3)CC2)c2ccccn2)cc1 (stereo not drawn),.,-103,.,-4,.,10,.,.
COC(C[C@@H]1O[C@H]1C(=O)COCc1ccccc1)OC,.,0,-7,13,-1,31*,6,1
CCOc1ccccc1C(c1c(O)nc(SC)[nH]c1=O)c1c(O)nc(SC)[nH]c1=O,.,-4,1,2,.,6,.,.
COc1ccc(NC(=O)c2cc(NC(=O)C3CCCCC3C(=O)O)ccc2N2CCOCC2)cc1 (stereo not drawn),.,-2,-4,6,-7,24*,5,2
O=C(NCc1ccco1)c1cc2nc(-c3cccs3)cc(C(F)(F)F)n2n1,-2,19,1,-4,7,23*,13,16*
Cc1ccc(C(O)c2ncc(-c3cccc(C(F)(F)F)c3)[nH]2)cc1F (stereo not drawn),.,1,.,7,.,-1,.,.
COc1ccc(OC)c2sc(Cl)nc12,-12,-2,6,5,-12,109*,3,1
COC(=O)c1cc(C)nc2c1C(=O)C(=O)C=C2N1CCOCC1,.,-9,-8,5,2,39*,73*,53*
Cc1sc(NC(=O)CN2CCOCC2)nc1-c1ccc2c(c1)CCN2S(=O)(=O)c1ccccc1,-7,-2,-26,2,-7,14,.,.
